Calls of active or inactive are those of the source. How the source made its calls: active means hit-call score of the fitted dose curve at least 0.9, where 1 is the maximum; inactive means score below 0.9.

Read-out in the assay: catalase (CAT), CAT (gene 847)
As to the kind of experiment: LTEA_HepaRG_CAT: Life Technologies and Expression Analysis (LTEA) Assay for catalase (CAT) using HepaRG (AID 2283452).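 On AC50: TaqMan qRT-PCR signal normalized to ACTB GAPDH and POLR2A housekeeping genes.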 As to conditions: mRNA level, 48 h; actives raise or lower the signal. How it is done: LTEA_HepaRG is a cell based, multiplexed-readout assay that uses HepaRG, a human liver cell line, with measurements taken at 48 hours after chemical dosing on a 96-well plate.LTEA_HepaRG_CAT is one of 102 assay component(s) measured in the LTEA HepaRG cell culture assay. It is a marker of Oxidative Stress.Data from the assay component LTEA_HepaRG_CAT was analyzed into 1 endpoint. This assay endpoint, LTEA_HepaRG_CAT, was analyzed with bidirectional fitting relative to DMSO as the negative control and baseline of activity. Using a type of inducible reporter, measures of mRNA induction for gain or loss-of-signal activity can be used to understand regulation of transcription factor activity. To generalize the intended target to other relatable targets, this assay endpoint is annotated to the catalase intended target family, where the subfamily is oxidative stress.
A total of 1060 chemcials from the ToxCast library were tested in eight-point concentration-response experiments. Cell culture and cytotoxicity assays were conducted at Thermo Fisher Scientific's Custom Services facility (Madison, WI). A single lot of human HepaRG cells (Thermo Fisher Scientific, Frederick, MD) was used for the cell culture experiments. 96-well format collagen type I coated plates of human HepaRG cells were prepared using established methods. Briefly, cryopreserved HepaRG cells were thawed, plated at a density of approximately 100,000 cells/well in HepaRG Thaw, Plate, and General Purpose media (HPRG770, Thermo Fisher Scientific), and incubated for 48 hours. 0.5% DMSO was selected as vehicle control to balance the requisite need of DMSO in HepaRG cultures to maintain differentiation (for example, baseline metabolism, proportions of hepatocytes vs. cholangiocytes), while enabling further hepatic receptor pathway activation (for example, PXR and CAR) in response to chemical exposure. 48 hours after plating, the culture medium was replaced with HepaRG Serum-Free Incudtion Media. Cells were exposed to each test chemical in duplicate and maintained in CO2 incubators for another 48 hours. Chemical plates were thawed to room temperature and 200x concentrations of treatment groups were prepared. 8-point conentration-reponse curves were made with the highest exposure at 100 uM, followed by half-log dilutions, all in 0.5% DMSO. Each test plate contained variouse controls, induction positive controls (1mM phenobarbital), cytotoxicity positive controls ([…] aflatoxin B1), vehicle controls (0.5% DMSO), and total lysis controls (0.5% DMSO). Cell morphology images were taken using an Essen IncuCyte FLR automated microscope, with six 96-well plates imaged in about 24 minutes. Images were captured and exported and JPEG files. Spent culture media was transfered to black-well plates for the LDH assay, and remaining media was sorted at -80 C for later use. Cells were treated with RLT buffer and frozen until shipped for gene expression analysis. Total RNA was isolated from the cell suspension in 75 uL of Buffer RLT (Qiagen, Germantown, MD 20874) by Quintiles/Expression Analysis (Durham, NC) using a custom isolation procedure. Total RNA from each plate well was transferred to a preamplification plate. Fluidigm's 96.96 Dynamic ArrayTM (Fluidigm, Amsterdam, the Netherlands) technology was used for gene expression analyses by quantitative reverse transcription polymerase chain reaction (qRT-PCR, performed by Quintiles/Expression Analysis, Durham, NC)89. Standard TaqManTM Assays (Applied Biosystems/ThermoFisher Scientific, Foster City, CA) were used to assess the expression of 93 genes selected based on their selectivity and sensitivity to important hepatic receptors known to be modulated by environmental chemicals; importance in human hepatocyte functionality; and hepatotoxicity. […]
Regarding `CCOC(=O)c1ccccc1C(=O)OCC`, the call was inactive.

With `O=[N+]([O-])c1ccc(Cl)c(Cl)c1`, the call was inactive.

In the case of `CN(C)C(=O)Cl`, the outcome was inactive.

For `CCNc1nc(Cl)nc(NC(C)(C)C)n1`, the compound was called inactive.

As to `CCOc1ccc(C(C)(C)COCc2cccc(Oc3ccccc3)c2)cc1`, the outcome was inactive.

With `c1ccc(OP(Oc2ccccc2)Oc2ccccc2)cc1`, the result was inactive.

Consider `Nc1ccc2ccccc2c1`, for which the compound was classed as inactive.

For the compound `ClC(Cl)(Cl)c1ccccc1`, the outcome was inactive.

As to `Nc1ccc(Cl)cc1`, the compound was called inactive.

For the compound `CC(C)(C)c1ccc(O)cc1`, the result was inactive.

With `CCCCN(CCCC)SN(C)C(=O)Oc1cccc2c1OC(C)(C)C2`, the call was inactive.

In the case of `O=C(O)C1C(C(=O)O)C2(Cl)C(Cl)=C(Cl)C1(Cl)C2(Cl)Cl` (stereo not given), the compound was classed as inactive.

`OCC1CO1` (stereo not given): the compound was called inactive.

With `CCN(CC)c1ccccc1`, the result was inactive.

Regarding `Cc1ccc([N+](=O)[O-])cc1C`, the call was inactive.

In the case of `CC(Cc1ccc(OCC(=O)O)cc1)NCC(O)c1csc(C(F)(F)F)n1` (stereo not given), the outcome was inactive.

For the compound `[N-]=[N+]=[N-]`, the AC50 – broadly, the concentration giving half of the maximal activity seen – was 82.9 µM (active).

As for `CCOS(=O)(=O)OCC`, the compound was called inactive.

On to `c1cc2c3c(cccc3c1)CC2`, for which the compound was classed as inactive.

On to `COCCOCCO`, for which the result was inactive.

As to `CCOP(=S)(Oc1ccc([N+](=O)[O-])cc1)c1ccccc1` (stereo not given), the result was inactive.

As for `Cc1cccc(N)c1`, the result was inactive.

As to `c1nc[nH]n1`, the compound was classed as inactive.

Take `CCC1(c2ccccc2)C(=O)N=C(O)NC1=O` (stereo not given): the outcome was inactive.

Take `CC(C)(C)OOC(C)(C)C`: the compound was classed as inactive.

`CCCCCCCc1ccc(O)cc1`: the result was inactive.

With `c1ccc2c(c1)Nc1ccccc1S2`, the call was inactive.

`ClC1=C(Cl)C2(Cl)C3C(Cl)C(Cl)CC3C1(Cl)C2(Cl)Cl` (stereo not given): the outcome was inactive.

On to `CCCCc1ccccc1`, for which the outcome was inactive.

Turning to `CCCCN(CCCC)N=O`, the compound was called inactive.

As to `Cc1ccc(O)cc1C`, the compound was called inactive.

Regarding `CSC(C)(C)C=NO`, the outcome was inactive.

Turning to `CCCN(CCC)c1c([N+](=O)[O-])cc(C(C)C)cc1[N+](=O)[O-]`, the call was inactive.

For `O=P(Oc1ccccc1)(Oc1ccccc1)Oc1ccccc1`, the compound was classed as inactive.

As for `CCOP(=S)(OCC)SCSCC`, the call was inactive.

With `CCC(C)(C)c1ccc(O)cc1`, the compound was called inactive.

Consider `Nc1cc2c3c(c1)C(c1ccccc1)=N[C@@H](NC(=O)c1cccnc1)C(=O)N3CC2`, for which the outcome was inactive.

Turning to `Cc1ccc(N)cc1N`, the outcome was inactive.

`O=P1(N(CCCl)CCCl)NCCCO1` (stereo not given): the result was inactive.

With `O=[N+]([O-])c1ccccc1`, the compound was called inactive.

Values taken from PubChem BioAssay (EPA / NIEHS).
